Records with an inconclusive call do not appear. Activity calls are given as the source filed them. Unless noted, calls follow the shape of the full dose curve.
Experiments:
[1] = Nuclear factor erythroid 2-related factor 2/antioxidant responsive element (Nrf2/ARE) small molecule agonists: qHTS cell viability counter screen in human keratinocytes (AID 1919968; active = well fitted curve in the direction sought with a large enough effect in the repeat runs; an effect the other way counts as inactive or inconclusive; also: nearly all actives have a fitted effect of over 55% in size)
Outline: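 Fluorescence read-out from CellTiter-Fluor after 1 h at 37 C. Wells held HaCaT-derived ARE-luciferase reporter cells (1,500/well) treated 23 h with DMSO-dissolved compounds. Run in the same wells as the luciferase agonist read.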

[2] = biological target: Gonadotropin-releasing hormone receptor (Homo sapiens) (UniProt P30968); assay: Human gonadotropin-releasing hormone receptor (GnRHR) small molecule agonists, calcium flux assay in GnRHR-HEK293 cells (AID 1920063); also: nearly all actives have a fitted effect of over 35% in size
Outline: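 Calcium-dye fluorescence, Ex/Em=480/540, recorded every 1 sec over 3 min after compound addition to GnRHR-HEK293 cells. Cells had been seeded 18 hours earlier and dye-loaded for 1 hour at 37 C. Fifteen concentrations, triplicates.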

[3] = biological target: KiSS-1 receptor (Homo sapiens) (UniProt Q969F8); assay: Human kisspeptin (KISS1R) small molecule agonists, calcium flux assay in KISS1R-HEK293 cells (AID 1920064; active = well fitted curve in the direction sought with a large enough effect in the repeat runs; an effect the other way counts as inactive or inconclusive)
Outline: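 Calcium flux read-out: kinetic fluorescence at Ex/Em=480/540, 1 s intervals over 3 min, after pin-tool compound addition to dye-loaded KISS1R-HEK293 cells. Fifteen concentrations, triplicates.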

[4] = G protein-coupled receptor (GPCR) small molecule agonists, calcium flux assay: HEK293 wild type cell line counter screen (AID 1920065)
Outline: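 Agonist mode; 18 h seeding at 37 C, 1 h dye load at 37 C; compounds pinned from DMSO, ATP as positive control; kinetic fluorescence 480/540 nm, 3 min, 1 s reads; 15 concentrations, triplicate.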

[5] = p53 small molecule agonists, cell-based qHTS assay with human liver microsomes: qHTS cell viability counter screen (AID 1963579); also: nearly all actives have a fitted effect of over 45% in size
Outline: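 Metabolically activated exposure: compounds, human liver microsomes and NADPH (0.5 mg/mL final apiece) were added to p53RE-bla cells seeded 5 h earlier, left 16 h at 37 C, and then assessed for viability by CellTiter-Glo luminescence.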

[6] = p53 small molecule agonists, cell-based qHTS assay with rat liver microsomes: qHTS cell viability counter screen (AID 1963580); also: nearly all actives have a fitted effect of over 45% in size
Outline: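 After the beta-lactamase ratio was read, CellTiter-Glo was added to the same wells and luminescence measured at 30 min; cells had been treated 16 h at 37 C with compounds, rat liver microsomes and NADPH (0.5 mg/mL final each).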

[7] = p53 small molecule agonists, cell-based qHTS assay: qHTS cell viability counter screen (AID 1963581); also: nearly all actives have a fitted effect of over 45% in size
Outline: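 Cytotoxicity read-out: ATP-based luminescence (CellTiter-Glo, 30 min RT) measured in the same wells as the p53 reporter assay, HCT-116 p53RE-bla cells, 16 h compound exposure at 37 C.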

[8] = biological target: 5-hydroxytryptamine receptor 2A (Homo sapiens) (UniProt P28223); assay: 5-hydroxytryptamine receptor 2A (HTR2A) small molecule antagonists, cell-based qHTS assay (AID 1963586); also: nearly all actives have a fitted effect of over 45% in size
Outline: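 CHO cells stably expressing human HTR2A were plated for 18 h at 37 C, then loaded with calcium dye for 1 h. Compounds were preincubated 5 min at room temperature before DOI (4 nM solution) was added. Kinetic fluorescence was read for 3 min.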

[9] = biological target: 5-hydroxytryptamine receptor 2A (Homo sapiens) (UniProt P28223); assay: 5-hydroxytryptamine receptor 2A (HTR2A) small molecule agonists, cell-based qHTS assay (AID 1963587); also: nearly all actives have a fitted effect of over 30% in size
Outline: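 CHO cells stably expressing human HTR2A, plated 18 h, loaded with calcium dye 1 h at 37 C. Agonist mode: compounds added and intracellular calcium fluorescence recorded kinetically for 2 min at 1 sec intervals.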

[10] = biological target: Muscarinic acetylcholine receptor M1 (Homo sapiens) (UniProt P11229); assay: Cholinergic receptor muscarinic 1 (CHRM1) small molecule antagonists, cell-based qHTS assay (AID 1963588); also: nearly all actives have a fitted effect of over 40% in size
Outline: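 Compounds were tested at 15 concentrations in three independent runs. Dye-loaded CHRM1-CHO cells were exposed 5 min at room temperature before stimulation by acetylcholine added at 50nM. Intracellular calcium was read kinetically on FDSS for 3 min.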

[11] = biological target: Muscarinic acetylcholine receptor M1 (Homo sapiens) (UniProt P11229); assay: Cholinergic receptor muscarinic 1 (CHRM1) small molecule agonists, cell-based qHTS assay (AID 1963589); also: nearly all actives have a fitted effect of over 35% in size
Outline: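 Calcium flux read-out: kinetic fluorescence at 1 sec intervals after pin-tool compound addition to dye-loaded CHRM1-CHO cells (human M1). Agonist mode; 15 concentrations tested in triplicate independent runs.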

[12] = cAMP Responsive Elements (CRE) small molecule agonists, cell-based qHTS assay (AID 1963590)
Outline: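 Beta-lactamase reporter readout: LiveBLAzer B/G FRET substrate, 2 h at room temperature, added after 3 h compound treatment of CRE-bla HEK 293T cells at 37 C/5% CO2.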

[13] = cAMP Responsive Elements (CRE) small molecule antagonists, cell-based qHTS assay (AID 1963591; active = well fitted inhibition curve with a large enough effect in the signal ratio in the repeat runs, not every such curve was filed as active; the % refers to the signal ratio)
Outline: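 HEK293T CRE-bla; 18 h preincubation; compound pin-transfer; NKH477 0.25 uM final, 3 h, 37 C; LiveBLAzer FRET substrate 2 h RT.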

[14] = biological target: Beta-2 adrenergic receptor (Homo sapiens) (UniProt P07550); assay: Adrenergic beta2 receptor (ADRB2) small molecule antagonists, cell-based qHTS assay (AID 1963592); also: series mostly up to about 92 µM; nearly all actives have a fitted effect of over 50% in size
Outline: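 Assay format: CHO-ADRB2 cells, 18-20hr seeding at 37C/5% CO2, then compound plus 1nM isoproterenol agonist mix for 0.5hr RT. Homogeneous time-resolved fluorescence cAMP detection after 1hr, expressed as 665/615 nm ratio.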

[15] = biological target: D(2) dopamine receptor (Homo sapiens) (UniProt P14416); assay: Dopamine D2 receptor (DRD2) small molecule agonists, cell-based qHTS assay (AID 1963594); also: nearly all actives have a fitted effect of over 35% in size
Outline: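 HEK293 cells stably expressing human DRD2, pre-treated with PDE inhibitor Ro20-1724 (0.1 mM final) and compound 10 min at room temperature, then stimulated with NKH477 (200nM […]) for 30 min. cAMP read by HTRF (665/620 nm).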

[16] = biological target: D(2) dopamine receptor (Homo sapiens) (UniProt P14416); assay: Dopamine D2 receptor (DRD2) small molecule antagonists, cell-based qHTS assay (AID 1963595; active = well fitted inhibition curve with a large enough effect in the signal ratio in the repeat runs, with a control signal flat; the % refers to the signal ratio)
Outline: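 Antagonist mode in DRD2-HEK293 cells: after compound addition with 0.1 mM Ro20-1724, cells received quinpirole (12 nM) and NKH477 (200 nM) for 30 min at room temperature; HTRF cAMP read after 1 h detection.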

[17] = p53 small molecule agonists, cell-based qHTS assay (AID 1963582; active = well fitted activation curve with a large enough effect in the signal ratio in the repeat runs, not every such curve was filed as active; the % refers to the signal ratio)
Outline: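 Fluorescence intensity read-out of a beta-lactamase reporter under a p53 response element. Cells were exposed to DMSO-dissolved compounds for 16 h at 37 C, then developed with FRET substrate for 2 h at RT.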

[18] = p53 small molecule agonists, cell-based qHTS assay with rat liver microsomes (AID 1963578)
Outline: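 Agonist mode in p53RE-bla reporter cells, with compounds co-incubated 16 h at 37 C alongside 0.5 mg/mL rat liver microsomes and 0.5 mg/mL NADPH (final), followed by a 2 h LiveBLAzer detection step.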

[19] = p53 small molecule agonists, cell-based qHTS assay with human liver microsomes (AID 1963577);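 also: p53 response element beta-lactamase reporter cells with liver microsomes plus NADPH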
Outline: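 In this qHTS, p53 response-element beta-lactamase cells receive test compound together with a microsome/NADPH activating system (0.5 mg/mL final each) and are incubated 16 h at 37 C before LiveBLAzer fluorescence detection.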

[20] = biological target: Beta-2 adrenergic receptor (Homo sapiens) (UniProt P07550); assay: Adrenergic beta2 receptor (ADRB2) small molecule agonists, cell-based qHTS assay (AID 1963593);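 also: CHO cells stably overexpressing human ADRB2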
Outline: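 CHO cells stably over-expressing ADRB2 were plated overnight at 37C, then dosed with compounds plus a stimulation mix containing 100uM IBMX and 25uM Ro-20-1724 for 0.5hr at room temperature. cAMP was measured by HTRF competition, 1hr.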

Measured: Potency

Sequence of KiSS-1 receptor (Homo sapiens) (Q969F8 whole entry, looked up): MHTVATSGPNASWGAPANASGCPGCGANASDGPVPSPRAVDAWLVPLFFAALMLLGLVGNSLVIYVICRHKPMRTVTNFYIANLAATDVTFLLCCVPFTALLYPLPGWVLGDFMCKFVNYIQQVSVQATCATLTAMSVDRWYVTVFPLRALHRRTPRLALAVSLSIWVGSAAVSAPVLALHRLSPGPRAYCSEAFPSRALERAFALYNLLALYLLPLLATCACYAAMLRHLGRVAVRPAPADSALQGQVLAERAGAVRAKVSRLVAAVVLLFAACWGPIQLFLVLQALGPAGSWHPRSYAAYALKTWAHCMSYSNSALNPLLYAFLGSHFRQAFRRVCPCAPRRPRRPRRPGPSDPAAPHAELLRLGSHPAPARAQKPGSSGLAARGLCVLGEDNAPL
Sequence of Beta-2 adrenergic receptor (Homo sapiens) (P07550 whole entry, looked up): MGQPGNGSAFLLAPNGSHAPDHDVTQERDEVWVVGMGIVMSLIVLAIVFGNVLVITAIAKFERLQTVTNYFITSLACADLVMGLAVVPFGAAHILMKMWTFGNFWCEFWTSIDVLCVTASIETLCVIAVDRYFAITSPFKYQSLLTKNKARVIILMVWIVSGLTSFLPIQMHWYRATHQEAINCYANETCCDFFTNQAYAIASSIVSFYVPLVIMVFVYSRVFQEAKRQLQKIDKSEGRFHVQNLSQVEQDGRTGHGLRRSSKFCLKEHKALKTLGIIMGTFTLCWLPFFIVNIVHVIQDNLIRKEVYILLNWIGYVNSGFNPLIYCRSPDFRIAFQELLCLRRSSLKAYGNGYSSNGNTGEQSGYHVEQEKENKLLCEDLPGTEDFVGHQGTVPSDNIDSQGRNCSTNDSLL
Sequence of Muscarinic acetylcholine receptor M1 (Homo sapiens) (P11229 whole entry, looked up): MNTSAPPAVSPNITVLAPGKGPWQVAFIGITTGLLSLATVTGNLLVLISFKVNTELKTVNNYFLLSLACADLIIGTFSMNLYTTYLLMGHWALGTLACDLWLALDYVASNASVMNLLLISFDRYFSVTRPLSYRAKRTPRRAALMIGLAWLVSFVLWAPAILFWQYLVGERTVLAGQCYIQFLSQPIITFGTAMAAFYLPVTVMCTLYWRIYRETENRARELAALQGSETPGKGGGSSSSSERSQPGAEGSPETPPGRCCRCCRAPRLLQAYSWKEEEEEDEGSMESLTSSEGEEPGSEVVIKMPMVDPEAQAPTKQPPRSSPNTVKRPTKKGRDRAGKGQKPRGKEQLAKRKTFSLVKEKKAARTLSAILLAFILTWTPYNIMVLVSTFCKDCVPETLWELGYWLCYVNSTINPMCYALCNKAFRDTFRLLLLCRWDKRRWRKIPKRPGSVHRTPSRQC
Sequence of Gonadotropin-releasing hormone receptor (Homo sapiens) (P30968 whole entry, looked up): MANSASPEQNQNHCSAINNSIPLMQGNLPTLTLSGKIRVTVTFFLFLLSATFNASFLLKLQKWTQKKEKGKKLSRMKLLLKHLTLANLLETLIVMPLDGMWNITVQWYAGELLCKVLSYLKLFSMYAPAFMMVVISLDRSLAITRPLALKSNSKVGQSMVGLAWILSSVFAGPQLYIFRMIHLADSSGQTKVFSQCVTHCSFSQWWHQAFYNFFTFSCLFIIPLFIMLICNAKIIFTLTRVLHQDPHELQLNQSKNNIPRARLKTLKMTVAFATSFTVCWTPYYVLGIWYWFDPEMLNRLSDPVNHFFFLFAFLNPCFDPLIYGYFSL
Sequence of 5-hydroxytryptamine receptor 2A (Homo sapiens) (P28223 whole entry, looked up): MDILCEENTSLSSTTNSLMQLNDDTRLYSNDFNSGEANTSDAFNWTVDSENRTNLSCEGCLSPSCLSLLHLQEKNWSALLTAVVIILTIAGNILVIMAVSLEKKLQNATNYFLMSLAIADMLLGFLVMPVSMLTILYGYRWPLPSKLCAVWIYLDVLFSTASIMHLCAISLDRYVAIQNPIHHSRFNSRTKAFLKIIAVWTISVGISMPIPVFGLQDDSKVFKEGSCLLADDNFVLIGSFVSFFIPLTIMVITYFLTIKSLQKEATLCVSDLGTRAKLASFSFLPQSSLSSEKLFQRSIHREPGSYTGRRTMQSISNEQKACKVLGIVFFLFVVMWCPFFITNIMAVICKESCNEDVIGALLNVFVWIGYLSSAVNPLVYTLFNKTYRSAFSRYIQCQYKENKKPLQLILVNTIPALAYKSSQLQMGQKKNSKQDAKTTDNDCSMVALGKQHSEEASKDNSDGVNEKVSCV
Sequence of D(2) dopamine receptor (Homo sapiens) (P14416 whole entry, looked up): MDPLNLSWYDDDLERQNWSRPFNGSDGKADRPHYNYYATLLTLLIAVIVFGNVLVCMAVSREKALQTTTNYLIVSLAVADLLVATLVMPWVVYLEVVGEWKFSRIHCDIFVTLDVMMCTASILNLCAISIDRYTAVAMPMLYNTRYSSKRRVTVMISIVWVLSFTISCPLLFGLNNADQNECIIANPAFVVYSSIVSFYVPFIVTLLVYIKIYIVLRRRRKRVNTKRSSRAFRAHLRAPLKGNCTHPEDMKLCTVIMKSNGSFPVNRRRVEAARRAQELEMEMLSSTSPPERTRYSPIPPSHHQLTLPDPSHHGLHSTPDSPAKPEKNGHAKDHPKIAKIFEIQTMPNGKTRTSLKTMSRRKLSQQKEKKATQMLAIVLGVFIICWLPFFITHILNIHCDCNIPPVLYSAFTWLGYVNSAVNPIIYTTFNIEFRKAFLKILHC

CCC(=O)c1ccc(Cl)cc1
inactive: [1] | [2] | [3] | [4] | [5] | [6] | [7] | [8] | [9] | [10] | [11] | [12] | [13] | [14] | [15] | [16]

CCCC(C)C1(CC)C(=O)N=C(S)NC1=O (stereo unspecified)
inactive: [1] | [2] | [3] | [4] | [5] | [6] | [7] | [8] | [9] | [10] | [11] | [12] | [13] | [14] | [15] | [16]

N#CC(O)c1ccccc1 (stereo unspecified)
inactive: [1] | [2] | [3] | [4] | [5] | [6] | [7] | [8] | [9] | [10] | [11] | [12] | [13] | [14] | [15]

CCOP(=S)(Oc1cnc(C(C)(C)C)nc1)OC(C)C (stereo unspecified)
inactive: [1] | [2] | [3] | [4] | [5] | [6] | [7] | [17] | [8] | [9] | [10] | [11] | [14] | [15] | [16]

FC(F)(F)c1cccc(C2=CCN(CCc3ccc4ccccc4c3)CC2)c1
inactive: [1] | [2] | [3] | [4] | [18] | [5] | [6] | [7] | [8] | [9] | [10] | [11] | [12] | [14] | [15]

CC(C)C(Nc1ccc(C(F)(F)F)cc1Cl)C(=O)OC(C#N)c1cccc(Oc2ccccc2)c1 (stereo unspecified)
inactive: [1] | [2] | [3] | [4] | [19] | [18] | [6] | [9] | [11] | [13] | [14] | [15] | [16]

COC1=CC(=O)O[C@@H](/C=C/c2ccc3c(c2)OCO3)C1
inactive: [1] | [2] | [3] | [4] | [19] | [5] | [6] | [7] | [9] | [10] | [11] | [14] | [15] | [16]

CC(=O)O.CC(=O)O.CC(=O)O.CC(=O)O.CC(=O)O.CC(=O)O.CC(=O)O.O.O.[Cr].[Cr].[Cr]
inactive: [1] | [2] | [3] | [4] | [5] | [6] | [7] | [8] | [9] | [10] | [11] | [12] | [13] | [14] | [20] | [15] | [16]
